The campaign covered roughly 390,000 compounds. About 4,700 (1.2%) were called active. Roughly 4% stayed inconclusive and do not appear here. Shown is part of a subset that was picked to be rich in actives. A number with no mark means an inactive call. The call rests on the fitted dose curve; in most records, active means well fitted inhibition curve with a large enough effect; inconclusive means small, poorly fitted or top-dose-only effect, or another doubt; inactive means no such curve, though single readings can be large or run the other way.
On the % scale 0 is the no-effect control and ±100 the full control effect; potency means the concentration at half of the fitted maximal effect.

The target in this test is DNA polymerase eta (Homo sapiens) (UniProt Q9Y253). Briefly: qHTS for Inhibitors of Polymerase Eta. The note with it: recombinant Pol eta, fluorescent DNA replication assay; series mostly up to 114 µM; activity change, negative = inhibition: at the top concentration. A digest of the protocol: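 Pol eta (10 nM) was preincubated with compounds for 15 min at room temperature, after which fluorescent replication substrate (50 nM final) was added to start the reaction. Fluorescence was read kinetically at 0 and 10 min.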
Sequence of DNA polymerase eta (Homo sapiens) (Q9Y253 whole entry, looked up): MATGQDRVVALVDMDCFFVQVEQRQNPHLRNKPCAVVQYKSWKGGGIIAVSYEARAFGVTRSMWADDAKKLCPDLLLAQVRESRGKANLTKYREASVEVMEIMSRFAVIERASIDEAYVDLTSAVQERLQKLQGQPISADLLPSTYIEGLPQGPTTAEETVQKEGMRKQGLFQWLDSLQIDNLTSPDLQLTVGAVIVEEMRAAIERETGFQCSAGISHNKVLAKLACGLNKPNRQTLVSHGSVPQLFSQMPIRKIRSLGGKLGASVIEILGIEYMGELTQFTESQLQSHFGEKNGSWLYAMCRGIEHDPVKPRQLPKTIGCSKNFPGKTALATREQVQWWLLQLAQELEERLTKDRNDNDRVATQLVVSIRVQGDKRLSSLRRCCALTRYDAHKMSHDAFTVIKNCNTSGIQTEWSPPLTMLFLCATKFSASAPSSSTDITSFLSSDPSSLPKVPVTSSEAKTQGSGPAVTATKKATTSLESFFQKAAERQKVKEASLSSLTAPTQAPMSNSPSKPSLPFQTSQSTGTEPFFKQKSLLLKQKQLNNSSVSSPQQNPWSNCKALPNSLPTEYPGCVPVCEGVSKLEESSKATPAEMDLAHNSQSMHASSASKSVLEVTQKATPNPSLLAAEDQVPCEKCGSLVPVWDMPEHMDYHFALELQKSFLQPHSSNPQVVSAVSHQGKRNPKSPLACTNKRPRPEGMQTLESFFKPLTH
Turning to `CC1CCN(S(=O)(=O)c2ccc3c(ccn3CCC(=O)NCc3ccc(N(C)C)cc3)c2)CC1`, the “activity change, negative = inhibition” value is -16.5%.
The same measure, in the same setting: under `O=C1c2cccc3cccc(c23)N1CN1CCN(c2ccccn2)CC1` stands -16.5%.
`CN1CCOC1c1ccc(C2OCCN2C)cc1` (configuration not stated): the Potency was 20 µM (active).
As for `COc1cccc(NC(=O)CN2C(=O)c3ccccc3Sc3ncccc32)c1`, the “activity change, negative = inhibition” value was 7.35%.
On to `CCN(C(=O)Cn1cc(S(=O)(=O)N2CCN(c3ccccc3F)CC2)c2ccccc2c1=O)c1ccc(C)c(C)c1`, for which the “activity change, negative = inhibition” value is -7.11%.
On to `CCC(CC)C(=O)Nc1ccc(S(=O)(=O)Nc2nccs2)cc1`, for which the “activity change, negative = inhibition” value is -1.86%.
Still for that read-out and setting: under `COc1ccccc1OC(C)C(=O)Nc1ccc(S(=O)(=O)Nc2nccs2)cc1` (configuration not stated) stands -2.56%.
On to `N=C1C(c2nc3ccccc3s2)=C(O)CN1NC(=O)c1ccc([N+](=O)[O-])cc1`, for which the Potency was 50.1 µM (active).
As to `CC(C)(C)OC(=O)N1CCC(c2c(C(=O)N3CCc4ccccc4C3)cnn2-c2ccc(F)cc2)CC1`, the “activity change, negative = inhibition” value is -11.6%.
The same measure, in the same setting: under `CCN(CC)CCCC(C)Nc1ccnc2cc(Cl)ccc12` (configuration not stated) stands -3.31% [at 57.1 µM].
Still for that read-out and setting: the figure for `Cc1ccc(OCC(=O)Nc2ccc(OCc3cc(=O)n4c(C)csc4n3)cc2)cc1C` is -20.4%; for `COc1ccc(-n2ccnc(NCCc3ccc(Cl)cc3)c2=O)cc1OC` it is -18.9%.
On to `Cc1ccccc1CNC(=O)CSc1nnc(C)c2c(C)n(-c3ccccc3)nc12`, for which the “activity change, negative = inhibition” value is -14%.
Same read-out and setting: under `CCOC(=O)/C=C/c1ccc(C(F)(F)F)cc1S(=O)(=O)NC(C)(C)C` stands -25%; under `Cc1cc(C)c2nc(SCC(=O)N(C)C3CCS(=O)(=O)C3)cc(C)c2c1` (configuration not stated), -8.11%.
Same read-out and setting: under `CCC(=O)N1CCc2cc(Br)cc(S(=O)(=O)CCC(=O)N3CCN(c4ccc(F)cc4)CC3)c21` stands -12.4%; under `N=C1C(c2nc3ccccc3[nH]2)=C(O)CN1NC(=O)c1c[nH]c2ccccc12`, -8.69%; under `Nc1ccc2c(c1)C(=Cc1cccnc1)c1ccccc1-2`, -16%.
On to `CCOc1ccc(NC(=O)c2ccc(NC(=O)COC(=O)c3ccc(NC(=O)CC#N)cc3)cc2)cc1`, for which the Potency is 1.26 µM (active).
Consider `Cc1ccc(Cn2cc(CCC(=O)NCc3ccc(OC(C)C)cc3)c3ccccc32)cc1`, for which the “activity change, negative = inhibition” value is -17.3%.
As for `COc1ccc(C(=O)Nc2cccc(/C=C(/CCC(=O)O)c3nc4ccccc4s3)c2)cc1`, the Potency was 39.8 µM (active).
For the compound `CSc1nnc(SCc2nc3sc(C(=O)O)c(C)c3c(=O)[nH]2)s1`, the Potency was 3.16 µM (active).
Take `CCOC(=O)c1c(C)[nH]c(CCC(=O)NCCCN2CCN(c3cc(C)ccc3C)CC2)c1C`: the “activity change, negative = inhibition” value was -20.8%.
On the same count and under the same terms, the figure for `CCOc1ccc(NC(=O)Cn2c(C)ccc(C#N)c2=O)cc1` is -5.41%; for `CCCc1cc(-c2n[nH]c(=S)n2CC)c2ccccc2n1` it is -3.34%.
As to `O=C(Nc1ccc(C(=O)OCc2cc(=O)n3nc(C4CC4)sc3n2)cc1)c1ccc(F)cc1`, the “activity change, negative = inhibition” value is 3.99%.
`CC(Oc1ccccc1)C(=O)Nc1oc(-c2ccco2)c(-c2ccco2)c1C#N` (configuration not stated): the Potency is 20 µM (active).
In the case of `O=C(O)C(c1ccccc1)N1C(=O)/C(=C\c2ccc(-c3cccc(Cl)c3)o2)SC1=S` (configuration not stated), the Potency is 44.7 µM (active).
On the same count and under the same terms, under `Cc1ccc(NC(=O)c2cc(-c3ccc(C)o3)nc3ccccc23)nc1` stands 22.4 µM (active).
Turning to `Cc1cccc(-n2ncc(C(=O)N3CCc4ccccc4C3)c2C2CCN(C(=O)OC(C)(C)C)CC2)c1`, the “activity change, negative = inhibition” value was -14.8%.
Still for that read-out and setting: under `CC1CCN(c2ccc(C(=O)Nc3nnc(C4CC4)s3)cc2[N+](=O)[O-])CC1` stands -2.8%; under `CCc1ccccc1NC(=O)c1sc2nc3c(cc2c1N)CN(Cc1ccccc1)CC3`, -11.4%.
For `Cc1c(-c2cccc(NC(=O)C(C)(C)C)c2)nc2ncccn12`, the “activity change, negative = inhibition” value was -1.75%.
Still for that read-out and setting: the figure for `CCCn1c(NCc2ccc(N(CC)CC)cc2)nc2ccccc21` is -5.32%.
On to `CCc1cccc(NC(=O)c2cnc(N3CCOCC3)c3ccccc23)c1`, for which the “activity change, negative = inhibition” value was -24.7%.
On the same count and under the same terms, under `COc1cccc2c1cc1c(=O)n(CC(=O)N3CCN(c4ccccc4)CC3)nc(C)n12` stands -4.61%; under `O=C(O)c1cccc(N=NN2CCCCCC2)c1`, -6.41%.
On the same count and under the same terms, under `Cc1nn(-c2ccc(F)cc2)c(-n2cccc2)c1C(=O)N1CCN(c2ccccc2)CC1` stands -19.6%.
On the same count and under the same terms, the figure for `COc1ccc(CCNc2nc3c(-c4cccc(F)c4)nnn3c3ccccc23)cc1OC` is -6.17%.
As for `COc1ccccc1CNC(=O)c1ccccc1NC(=O)c1nsc2ccccc12`, the “activity change, negative = inhibition” value was 4.12%.
Take `O=C(COC(=O)CSc1ccccc1)Nc1ccc(F)cc1F`: the “activity change, negative = inhibition” value is -9.37%.
Turning to `CC(C)c1ccc(Nc2nnc(SCC(=O)c3nnc(-c4ccccc4)o3)s2)cc1`, the Potency was 15.8 µM (active).
With `CCSc1ncnc2c(C#N)c3n(c12)CCCCC3`, the “activity change, negative = inhibition” value is 1.77%.
Same read-out and setting: under `Cc1ccccc1CS(=O)(=O)CC1Nc2ccc(C(=O)NCc3ccc(Cl)cc3)cc2NC1=O` (configuration not stated) stands -21.9%.
The same measure, in the same setting: the figure for `COc1ccc2cc(-c3nc(Cl)c4c5c(sc4n3)CC(C)CC5)c(=O)oc2c1` (configuration not stated) is -7.52%.
Take `CC(=O)c1cc(C#N)c(SCC(=O)Nc2nccs2)nc1C`: the “activity change, negative = inhibition” value was -3.13%.
With `O=C(O)c1ccc(NS(=O)(=O)c2ccc3c(c2)C(=O)c2cc(S(=O)(=O)Nc4ccc(C(=O)O)cc4)ccc2-3)cc1`, the Potency was 39.8 µM (active).
Consider `CCOCCc1c(O)nc(SCC(=O)NCc2ccco2)[nH]c1=O`, for which the Potency was 15.8 µM (active).
As to `Cn1nnc2c(N3CCN(c4ccccc4)CC3)ncnc21`, the “activity change, negative = inhibition” value was -4.1%.
Still for that read-out and setting: under `CCOc1ccc(-n2nc3ccc(NC(=O)c4ccc(OC)c(Cl)c4)cc3n2)cc1` stands -1.51%.
Turning to `CCOC(=O)c1cc(OC(=O)c2ccccc2Cl)n(-c2ccccc2)n1`, the “activity change, negative = inhibition” value is -22.5%.
With `CCc1ccc(NC(=O)CN2C(=O)CCSc3ccc(S(=O)(=O)N4CCCC4)cc32)cc1`, the “activity change, negative = inhibition” value was -14.4%.
The same measure, in the same setting: the figure for `COc1ccc(C2Sc3ccccc3NC3=C2C(=O)c2ccccc23)c(OC)c1OC` (configuration not stated) is -10.5%; for `COc1cc(OC)cc(C(=O)Nc2nnc(SCC(=O)NCC3CCCO3)s2)c1` (configuration not stated) it is -19.7%.
Turning to `CCCN1CN=C(NS(=O)(=O)c2ccc(NC(C)=O)cc2)NC1`, the “activity change, negative = inhibition” value was -13.5%.
On the same count and under the same terms, under `Cc1ccc(Cl)cc1NC(=O)COC(=O)C1CCCCC1` stands -12.7%.
Consider `COC(=O)c1cccc(NC(=O)CSc2nc(C)cc(=O)[nH]2)c1`, for which the Potency was 20 µM (active).
Regarding `COc1ccc(C(=O)Nc2onc3c2CCCC3)cc1`, the “activity change, negative = inhibition” value was -17.3%.
On the same count and under the same terms, under `CN=C1S/C(=C\c2c(OC)cc(OC)cc2OC)C(=O)N1C` stands -14%; under `COC(=O)c1cc(S(=O)(=O)N2CCN(c3cc(Cl)ccc3C)CC2)c[nH]1`, -31.5%; under `COc1cc(Cl)ccc1Nc1ncc(C(=O)N2CCN(c3ccccc3OC)CC2)c2ccccc12`, -7.62%.
The same measure, in the same setting: the figure for `Cc1ccc(-n2nc(C)c3c(C)cc(=O)n(CC(=O)Nc4ccc(C(C)C)cc4)c32)cc1` is -4.68%.

The values above are taken from PubChem BioAssay AID588591 (National Center for Advancing Translational Sciences (NCATS), 2011).
